A selection: hits, their analogues and other compounds. The true share with any hit is near 8%.
HT1080-NT tox: kills 2HG-producing HT-1080-NT fibrosarcoma cells | HT-1080-NT fibrosarcoma viability, CellTiter-Glo ATP luminescence, 48 h | Potency, µM (titrated, usually from 46.1 µM), inactives show at the highest dose activity, negative = less viability, hits mostly cytotoxic | 360,000 tested, 1.6% active | AID 686970;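 note: NT is the 2HG producing partner of a matched IDH1 knockdown line; 0% = DMSO-treated cells and -100% = media-only wells without cells; nearly all actives have a fitted effect of over 55% in size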
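A 48-hour cytotoxicity screen used HT-1080-NT cells plated 2 hours before compound delivery. ATP-based CellTiter-Glo luminescence measured viability, normalized to DMSO and no-cell controls.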
KB-V1 cytotox: KB-V1 MDR subline cytotoxicity. KB-V1 MDR cells viability, CellTiter-Glo, 72 h. Potency, µM (highest dose often 46.1 µM), usual class: cytotoxic. 400,000 tested, 3.4% active. AID 1347076; note: % is set by controls: 0 for no effect and ±100 for the full control effect; nearly all actives have a fitted effect of over 60% in size
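qHTS viability screen in drug-selected KB-V1 MDR cells: 72 h compound treatment at 37 degrees C, ATP luminescence end point.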
KB-3-1 cytotox: KB-3-1 parental cell cytotoxicity. KB-3-1 viability, CellTiter-Glo ATP luminescence, 72 h. Potency, µM (titrated, usually from 46.1 µM), hits mostly cytotoxic. 400,000 tested, 1.4% active. AID 1347075; note: % is set by controls: 0 for no effect and ±100 for the full control effect; nearly all actives have a fitted effect of over 60% in size
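Cytotoxicity measured as CellTiter-Glo luminescence after 72 h at 37 C. Compound titrations were pinned onto drug-naive KB-3-1 parental adenocarcinoma cells grown in DMEM with 10% FBS, and normalized data fitted to concentration-response curves.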
SW480 rerep: DNA re-replication induction in SW480 cells; SW480 DNA re-replication, Hoechst DNA content imaging, 48 h; Potency, µM (highest dose often 46.1 µM), for the others: at the top dose re-replication activation, usual class: activators; 340,000 tested, 1.8% active; AID 624297; note: % of control where 0% means no effect; nearly all actives have a fitted effect of over 55% in size
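Image-based DNA-content assay: after two days of treatment, nuclei were labelled with the DNA dye Hoechst and imaged, and hits were compounds raising the count of nuclei showing high fluorescence intensity.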
MCF10A rereplic: inducers of DNA re-replication in MCF 10A breast cells; MCF 10A DNA re-replication, Hoechst nuclear intensity, 48 h; Potency, µM (series often up to 46.1 µM), for inactives: at the highest dose activity, positive = re-replication, hits mostly activators; 350,000 tested, 2.9% active; AID 624296; note: % of control where 0% means no effect; nearly all actives have a fitted effect of over 50% in size
HT1080 IDH1KD tx: toxicity to HT-1080 IDH1 knockdown cells (counter line); HT-1080 IDH1 knockdown viability, ATP luminescence, 48 h; Potency, µM (highest dose often 46.1 µM), inactives show at the top dose activity, negative = toxicity, most hits filed as cytotoxic; 360,000 tested, 2% active; AID 686971;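 note: 0% = DMSO wells and -100% = cell-free medium wells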
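IDH1KD HT-1080 cells, 750/well, RPMI + 5% FBS; compound pinned after 2 h settling; 48 h, 37 °C; CellTiter-Glo luminescence; % activity normalised to DMSO and no-cell wells; curves fitted, classed by r2 and efficacy.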
* = called active by the depositor; i = inactive; ? = inconclusive; / = no result given; [ ] = another dose, or the depositor's remark. Calls come from the whole dose curve; as a rule, active = well fitted curve in the direction sought with a large enough effect; inconclusive = small, poorly fitted or top-dose-only effect, or another doubt; inactive = no such curve, though single readings can be large; an effect the other way counts as inactive or inconclusive. Potency is the fitted concentration of half-maximal effect.

SMILES	HT1080-NT tox	KB-V1 cytotox	KB-3-1 cytotox	SW480 rerep	MCF10A rereplic	HT1080 IDH1KD tx
COc1ccc(CNC(=O)c2ccc3c(c2)N=C(C)c2c(C)ccc(C)c2S3)cc1	/	1.84µM*	4.61µM*	/	/	/
O=C(CSc1nnc(CNC(=O)c2cccc(F)c2)n1-c1ccccc1)Nc1ccccc1F	/	i	i	/	/	/
COc1cc(Nc2ccc(S(=O)(=O)N3CCN(C)CC3)cc2[N+](=O)[O-])cc(OC)c1	-19.5%	i	i	3.26µM*	1.6%	-9.1%
COC(=O)C1=C(C)Nc2sc(C(N)=O)c(N)c2C1c1ccncc1 (stereo not given)	-26.4%	i	i	23.1µM*	?	?
COc1ccc2[nH]c(=O)c(C(c3nnnn3C3CCCC3)N(C)C3CCCCC3)cc2c1 (stereo not given)	-0.6%	5.17µM*	i	15.8%	14.3%	-0.9%
O=C1CC(c2ccc3c(c2)OCCO3)Oc2ccc([N+](=O)[O-])cc21 (stereo not given)	?	?	?	-4.2%	16.4µM*	0.0%
CCOc1ccc(N(CCC#N)S(=O)(=O)c2ccc(OC)cc2)cc1	?	20.6µM*	?	?	?	?
COc1ccc(-n2nc(C(=O)NCCc3ccc(Cl)cc3)c3c4ccccc4n(C)c3c2=O)cc1	/	i	i	/	/	/
CCN(c1ccccc1)S(=O)(=O)c1ccc(OC)c(NC(=O)CN(C)C)c1	-7.6%	i	i	13.0%	?	-4.4%
COC(=O)[C@@H](NC(=O)Nc1cccc(Br)c1)C(C)C	-3.2%	i	i	?	3.7%	2.7%
COc1ccc(-c2cc(C(=O)NCCc3ccccc3)c3c(-c4ccc(Cl)cc4)[nH]nc3n2)cc1	/	23.1µM*	i	/	/	/
CCOC(=O)CSC1=C(C#N)C(c2ccccc2OC)CC(=O)N1 (stereo not given)	?	?	?	18.4µM*	5.17µM*	18.4µM*
COc1ccc(/C=C/c2cc(O)cc(OC3OC(CO)C(O)C(O)C3O)c2)cc1 (stereo not given)	-4.7%	i	i	0.184µM*	-3.9%	13.7%
NC(Cc1ccc(C(F)(F)F)cc1)c1csc(Nc2nccc(C(F)(F)F)n2)n1 (stereo not given)	?	23.1µM*	?	/	/	?
COc1ccc2c(c1)CCC1C2=NN(/C(C)=C\C(C)=O)C1c1ccc(F)cc1 (stereo not given)	0.0%	i	i	?	4.7%	-0.8%
C=CCc1cccc(/C=N/NC(=O)C(=O)Nc2ccc(C)cc2)c1O	-9.9%	i	i	3.8%	2.0%	-17.4%
CCOc1ccc(/C(O)=C2/C(=O)C(=O)N(c3ncccn3)C2c2ccccc2)cc1 (stereo not given)	-3.7%	i	i	-16.7%	1.0%	-5.3%
CCOc1cc(/C=C2/C(=O)ON=C2C)ccc1OCc1ccc(F)cc1	-2.7%	i	i	18.4µM*	?	6.8%
CC1=CC(C)(C)N(C(=O)CCl)c2cc(C)ccc21	-12.1%	i	i	2.0%	-3.6%	-4.2%
COc1ccc(C(=O)N2CCOC2CNC(=O)C(=O)NCc2ccccc2)cc1 (stereo not given)	-3.1%	i	i	/	/	-1.1%
CN(C)CCNc1cccc2sc3ccc(O)cc3c(=O)c12	9.2µM*	23.1µM*	16.4µM*	/	/	11.6µM*
CC(Oc1ccc(Cl)cc1)C(=O)NCCN1C(=O)S/C(=C\c2cccnc2)C1=O (stereo not given)	2.1%	?	i	1.0%	6.1%	-1.7%
NC(COCc1ccccc1)c1csc(Nc2nccc(C(F)(F)F)n2)n1 (stereo not given)	-7.3%	?	i	/	/	-4.2%
COc1cccc(-c2nn(-c3ccc(C)cc3)cc2C(=O)NCC(c2cccs2)N2CCOCC2)c1 (stereo not given)	-5.6%	i	i	-54.6%	?	-8.8%
O=C(CNC(=O)C1CCCCC1)Nc1cc(Cl)ccc1Cl	-9.9%	20.6µM*	i	-11.4%	11.2%	-0.3%
SMILES	HT1080-NT tox	KB-V1 cytotox	KB-3-1 cytotox	SW480 rerep	MCF10A rereplic	HT1080 IDH1KD tx
CNC(=O)c1ccc(-c2sc3nc(N4CCOCC4)c4c(c3c2N)CC(C)(C)OC4)o1	3.9%	?	i	?	2.91µM*	3.2%
O=C(COc1ccccc1C(=O)Nc1cccnc1)Nc1ccc(Br)cc1	/	i	i	/	/	/
COc1ccc(-c2nnc3ccc(SCC(=O)N4CCOCC4)nn23)cc1	-0.8%	i	i	2.6%	-2.4%	-7.5%
COc1ccc2c(c1)CCCC(Br)C2=O (stereo not given)	-5.8%	?	?	18.4µM*	?	-22.5%
COc1cccc(NC(=O)Cn2c(=O)n(CCC(=O)NCc3ccccc3OC)c(=O)c3ccccc32)c1	/	i	i	/	/	/
CCOC(=O)c1nnn(-c2nonc2N)c1-c1ccc(Br)cc1	0.9%	i	i	-3.4%	0.651µM*	0.9%
CC1(C)C(=O)Nc2ccccc2N1C(=O)COC(=O)c1cccc(O)c1	3.0%	i	i	?	6.1%	5.9%
Cc1ccc(S(=O)(=O)CCSc2nc(C)cc(C(F)(F)F)c2C#N)cc1	?	13µM*	18.4µM*	?	?	?
CC(C)c1ccc(S(=O)(=O)c2nnn3c2nc(NCCc2ccccc2)c2sccc23)cc1	/	?	i	/	/	/
CCN(CC)c1ccc2cc(C(N)=O)c(=O)oc2c1	-9.1%	i	i	?	13.5%	-13.5%
COc1ccc(C(=O)Oc2c(CN3CCOCC3)cc(Cl)c3cccnc23)cc1OC	21.1%	?	?	-14.7%	1.9%	9.8%
N#C/C(=C\c1ccc(Sc2ccc(Cl)cc2)o1)c1nc2ccccc2[nH]1	-1.6%	14.6µM*	i	?	14.6µM*	-5.8%
CCN1C(=O)C(Cc2nc3ccccc3c(=O)n2-c2ccccc2)c2ccccc21 (stereo not given)	-11.1%	4.11µM*	i	0.8%	5.1%	-12.1%
Fc1ccc(CN2CCN(C(c3ccccc3)c3ccccc3)CC2)cc1	2.9%	i	i	21.3%	11.5%	5.2%
CCCOc1c(OC)cccc1C1CC(=O)Nc2cc3c(cc21)OCO3 (stereo not given)	?	16.4µM*	10.3µM*	16.4µM*	5.8µM*	-9.3%[9.24 µM]
O=C(c1cc2ccccc2o1)N1CCCCCC1	0.1%	i	i	-1.6%	?	0.7%
CCOc1ccc(NC(=O)c2cc([N+](=O)[O-])ccc2N2CCOCC2)cc1	?	23.1µM*	i	?	?	?
COc1ccc(C(=O)CCN2CCc3cc(OC)c(OC)cc3C2)cc1	?	i	i	2.0%	3.66µM*	?

Screening data deposited in PubChem by National Center for Advancing Translational Sciences (NCATS).
